Assay results as given in PubChem BioAssay.
Activity calls are given as the source filed them. Unless noted, no rule for the calls is given here.

Columns and labels:
[1] = HepG2 liver cancer cell viability effects, profiling panel, resazurin fluorescence, 24 h, PK04 Diversity Set (AID 1172); conditions: higher = more signal; also: test concentration not given here
[2] = basal S. cerevisiae growth modulation, no modifier, primary screen, OD600, strain BY4716, 24 h, basal condition (AID 1173); conditions: OD600, 24 h, higher = more signal, called active from +8 up or from −8 down
[3] = MM1S myeloma cell viability, profiling panel, resazurin fluorescence, basal, 24 h, PK04 Diversity Set (AID 1174); conditions: higher = more signal, called active from +8 up or from −8 down;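 also: MM1S multiple myeloma cell line; test concentration not given here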
[4] = biological target: Dihydroorotate dehydrogenase (quinone), mitochondrial (Plasmodium falciparum (isolate 3D7)) (UniProt Q08210); assay: PfDHODH enzyme inhibitors, primary screen, biochemical, C-terminal His tag, absorbance 600 nm (AID 1175); conditions: DCIP absorbance 600 nm, higher = more signal, called active from +8 up or from −8 down;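 also: recombinant parasite enzyme with a five histidine tag at its C terminus; test concentration not given here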
[5] = P. aeruginosa biofilm formation inhibitors, primary screen, strain PAO1, LB-PBS medium, absorbance 600 nm (AID 1176); also: test concentration not given here; conditions: P. aeruginosa PAO1 growth/biofilm, A600, 12 h; higher = more signal
[6] = S. cerevisiae RM11-1a growth modifiers, primary screen, strain RM11-1a, OD600, basal, 24 h (AID 1177); conditions: OD600, 24 h, higher = more signal, called active from +8 up or from −8 down;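 also: cultures grown under basal conditions with no added stressor; test concentration not given here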
[7] = E. coli acrAB mutant growth effects, primary screen, E. coli filamentation inducers, strain DRC39, OD650, 24 h (AID 1178); conditions: higher = more signal, called active from +8 up or from −8 down;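 also: growth measured as culture turbidity by optical density at 650 nm; test concentration not given here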
[8] = E. coli acrAB mutant growth effects, primary screen, E. coli filamentation inducers, strain DRC39, OD650, 48 h (AID 1179);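 also: screen aims at cell division blockers that make cells filament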; conditions: E. coli DRC39 delta-acrAB growth, higher = more signal, called active from +8 up or from −8 down
[9] = RPMI8226 myeloma cell viability, profiling panel, resazurin fluorescence, basal, 24 h, PK04 Diversity Set (AID 1180); conditions: higher = more signal;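 also: RPMI8826 multiple myeloma cell line at 5000 cells per well; test concentration not given here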
[10] = biological target: E3 ubiquitin-protein ligase XIAP (Homo sapiens) (UniProt P98170); assay: XIAP binders, primary screen, biophysical, small-molecule microarray, fluorescence 635 nm (AID 1181); conditions: small-molecule microarray binding, higher = more signal;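 also: score merges 667 nm emission and signal to noise over triplicate slides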
Chain of E3 ubiquitin-protein ligase XIAP (Homo sapiens) (P98170 whole entry, looked up): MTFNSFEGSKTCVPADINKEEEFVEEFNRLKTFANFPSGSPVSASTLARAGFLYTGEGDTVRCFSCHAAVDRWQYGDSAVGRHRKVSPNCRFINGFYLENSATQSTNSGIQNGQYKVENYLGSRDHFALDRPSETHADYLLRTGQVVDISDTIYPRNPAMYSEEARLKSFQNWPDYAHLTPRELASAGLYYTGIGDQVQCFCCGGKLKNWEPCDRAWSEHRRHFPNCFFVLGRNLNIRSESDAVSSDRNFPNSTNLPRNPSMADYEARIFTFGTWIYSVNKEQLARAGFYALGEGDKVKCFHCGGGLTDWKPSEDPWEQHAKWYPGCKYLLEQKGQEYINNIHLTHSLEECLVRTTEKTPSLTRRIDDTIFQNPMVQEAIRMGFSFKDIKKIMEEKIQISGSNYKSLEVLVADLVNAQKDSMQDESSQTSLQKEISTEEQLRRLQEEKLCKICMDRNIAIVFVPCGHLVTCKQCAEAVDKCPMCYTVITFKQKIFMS

Chain of Dihydroorotate dehydrogenase (quinone), mitochondrial (Plasmodium falciparum (isolate 3D7)) (Q08210 whole entry, looked up): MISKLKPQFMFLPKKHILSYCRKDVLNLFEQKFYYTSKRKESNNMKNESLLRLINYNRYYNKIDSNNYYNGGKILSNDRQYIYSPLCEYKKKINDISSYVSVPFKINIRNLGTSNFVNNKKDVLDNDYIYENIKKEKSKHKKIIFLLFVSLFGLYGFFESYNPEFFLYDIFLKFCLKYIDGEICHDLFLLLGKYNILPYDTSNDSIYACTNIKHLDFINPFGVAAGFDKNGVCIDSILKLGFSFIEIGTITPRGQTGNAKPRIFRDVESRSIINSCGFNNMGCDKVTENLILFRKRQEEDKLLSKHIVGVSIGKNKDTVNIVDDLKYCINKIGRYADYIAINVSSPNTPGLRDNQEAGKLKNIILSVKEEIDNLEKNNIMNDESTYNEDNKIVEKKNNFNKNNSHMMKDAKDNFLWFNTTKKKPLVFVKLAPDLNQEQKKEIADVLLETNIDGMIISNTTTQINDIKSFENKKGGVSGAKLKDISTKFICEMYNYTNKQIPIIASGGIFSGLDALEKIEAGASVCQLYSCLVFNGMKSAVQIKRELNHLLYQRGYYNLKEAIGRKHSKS

Row | Compound | z-score [1] | z-score [2] | z-score [3] | composite z-score [4] | z-score [5] | z-score [6] | z-score [7] | z-score [8] | z-score [9] | composite z-score [10]
1 | C=C(/C(=C/C[C@H](OC(C)=O)c1ccc(CO)o1)c1cnc2ccccc2c1)C(C)C | 0.523 | -0.269 (inactive) | -0.575 (inactive) | -7.07 (inactive) | 0.898 (inactive) | 0.376 (inactive) | 0.307 (inactive) | -0.219 (inactive) | -0.659 | -0.0095
2 | CCCCCCCCCCC(O)C1C=CC2C(=O)N(c3ccccc3)C(=O)C2N1Nc1ccc(C#N)cc1 (stereo not given) | -2.08 | 1.18 (inactive) | -0.653 (inactive) | 0.481 (inactive) | 0.571 (inactive) | 1.25 (inactive) | -0.275 (inactive) | 0.598 (inactive) | -2.09 | 1.38
3 | COC(=O)C1=CC(CCCO)=CC(c2cccs2)N(C)C=C1C(=O)OC (stereo not given) | -0.86 | 0.856 (inactive) | -0.482 (inactive) | 0.75 (inactive) | 0.462 (inactive) | 1.13 (inactive) | -0.187 (inactive) | -0.532 (inactive) | 0.0222 | 0.212
4 | COCCOC(=O)N1C(=O)[C@@]2(c3ccccc31)[C@H](c1ccc(O)cc1)N1[C@H](c3ccccc3)[C@H](c3ccccc3)OC(=O)[C@H]1[C@@H]2C(=O)N1CCN(c2ncccn2)CC1 | 0.0716 | 0.353 (inactive) | -0.183 (inactive) | -0.18 (inactive) | 2.33 (inactive) | -0.451 (inactive) | -0.838 (inactive) | -0.935 (inactive) | -0.0522 | 0.147
5 | CCOC(=O)C[C@H]1[C@H](OC(=O)c2ccc(C(=O)c3ccccc3)cc2)[C@@H](NC(=O)C2CCCCC2)c2cc(OCCCO)ccc2N1C(=O)c1ccc2ccccc2n1 | 0.547 | -0.108 (inactive) | 0.491 (inactive) | -1.63 (inactive) | -0.312 (inactive) | 0.86 (inactive) | 0.297 (inactive) | 0.991 (inactive) | 0.0839 | -0.0141
6 | COc1ccc([Si](C)(C)[C@@H]2[C@@H](CCO)O[C@]3(C(=O)N(Cc4ccccc4)c4ccc(NC(=O)[C@H](C)O)cc43)[C@H]2C)cc1 | -4.57 | 2.31 (inactive) | -6.39 (inactive) | -0.347 (inactive) | 1.45 (inactive) | 5.11 (inactive) | 0.912 (inactive) | 0.477 (inactive) | -6.12 | 0.157
7 | CCCN1C(=O)[C@@]2(Cc3ccccc31)N=C(c1ccc(OCCCO)cc1)O[C@H]2c1ccccc1 | 0.293 | -3.07 (inactive) | -2 (inactive) | -0.172 (inactive) | -0.124 (inactive) | 0.806 (inactive) | -0.305 (inactive) | -1.03 (inactive) | -1.7 | -0.212
8 | NCCCCCNC(=O)[C@H]1C[C@H]2C(=O)N3CCC[C@H]3C(=O)N2[C@H]1c1cccc(OCCO)c1 | -1.25 | -0.0559 (inactive) | -0.02 (inactive) | 0.322 (inactive) | -0.252 (inactive) | -0.132 (inactive) | -0.658 (inactive) | -1.33 (inactive) | -0.29 | 0.256
9 | O=C1C2C=CC(C(O)c3cccc(O)c3)N(Nc3ccc([N+](=O)[O-])cc3)C2C(=O)N1c1ccccc1 (stereo not given) | 0.0585 | 0.661 (inactive) | -0.337 (inactive) | 0.861 (inactive) | -0.0601 (inactive) | 0.339 (inactive) | -0.478 (inactive) | -0.156 (inactive) | -0.55 | 0.0927
10 | CC[C@@H]1C=C(C(=O)O)[C@H](c2ccccc2)N1S(=O)(=O)c1ccc(C)cc1 | -0.791 | 0.34 (inactive) | -1.17 (inactive) | -0.95 (inactive) | 0.16 (inactive) | -1.02 (inactive) | -0.666 (inactive) | -0.135 (inactive) | -1.54 | -0.0663
11 | Cc1ccc(C(C)CC(O)C2C=CC3C(=O)N(c4ccccc4)C(=O)C3N2Nc2ccccc2)o1 (stereo not given) | -1.38 | -2.27 (inactive) | -1.01 (inactive) | -0.478 (inactive) | 0.574 (inactive) | 0.184 (inactive) | 0.1 (inactive) | -0.681 (inactive) | -0.738 | 0.254
12 | COc1ccc(C(=O)Nc2ccc(CN3C(=O)[C@]4(O[C@H](CC(=O)N5Cc6ccccc6C[C@H]5CO)[C@@H]([Si](C)(C)c5ccc(OC)cc5)[C@@H]4C)c4ccccc43)cc2)cc1 | -1.61 | 0.496 (inactive) | -1.13 (inactive) | -2.72 (inactive) | 0.0002 (inactive) | 2.48 (inactive) | -1.14 (inactive) | -1.09 (inactive) | -0.839 | -0.239
13 | CCCC=C(CCC)[C@@H](NC(=O)C(C)(C)C)c1ccc(C(=O)OC)cc1 | 1.35 | 1.3 (inactive) | -0.0387 (inactive) | 0.0907 (inactive) | 0.122 (inactive) | 1.17 (inactive) | -0.187 (inactive) | 0.0571 (inactive) | -0.0244 | -0.34
14 | C#CCN([C@@H](Cc1ccccc1)C(=O)OC)[C@@H](/C=C/C1CC1)[C@H](O)Cc1ccccc1 | 0.454 | -0.0746 (inactive) | 1.4 (inactive) | -0.371 (inactive) | -0.189 (inactive) | 0.0421 (inactive) | -0.622 (inactive) | 0.03 (inactive) | 0.659 | -0.175
15 | O=C(O)[C@@H]1[C@@H]2C(=O)N(c3ccccc3)C(=O)[C@@H]2C[C@@H]1Sc1ccccc1 | -0.303 | 0.308 (inactive) | -0.832 (inactive) | 1.2 (inactive) | 0.546 (inactive) | 1.48 (inactive) | -0.719 (inactive) | -1.3 (inactive) | -1.09 | -0.0907
16 | COCC(=C=CC[C@H](O)c1ccc(OCCO)cc1)CCO | 0.996 | -0.415 (inactive) | 0.654 (inactive) | -1.15 (inactive) | -0.0342 (inactive) | 0.137 (inactive) | 0.53 (inactive) | 0.209 (inactive) | 0.854 | 0.102
17 | CC1=C2[C@@H](CCc3ccccc3)OB(O)C[C@@H]2[C@@H]2C(=O)N(Cc3ccccc3)C(=O)[C@@H]2C1 | -0.819 | -4.86 (inactive) | -0.249 (inactive) | -1.71 (inactive) | 0.118 (inactive) | -0.849 (inactive) | -0.204 (inactive) | -0.225 (inactive) | -0.26 | -0.193
18 | COCCOC(=O)N1C(=O)[C@@]2(c3cc(C#CCNC(N)=O)ccc31)[C@H](C(N)=O)[C@H]1C(=O)O[C@H](c3ccccc3)[C@H](c3ccccc3)N1[C@@H]2c1ccccc1OCCO | -0.281 | 0.407 (inactive) | -0.126 (inactive) | -0.235 (inactive) | 0.986 (inactive) | 1.59 (inactive) | -0.0653 (inactive) | -0.0752 (inactive) | -0.0771 | -0.135
19 | C=CCNC(=O)[C@@H]1[C@H]2C(=O)O[C@H](c3ccccc3)[C@H](c3ccccc3)N2[C@H](c2ccc(O)cc2)[C@@]12C(=O)N(C(=O)OCCOC)c1ccc(C#CC3=CCCCC3)cc12 | -0.411 | 0.0346 (inactive) | -0.279 (inactive) | 0.235 (inactive) | 1.26 (inactive) | 0.891 (inactive) | -0.713 (inactive) | -0.277 (inactive) | -1.09 | -0.0056
20 | COc1cc(NN2C(C(O)c3ccco3)C=CC3C(=O)N(C)C(=O)C32)cc(OC)c1OC (stereo not given) | -1.41 | 0.753 (inactive) | -1.76 (inactive) | -0.139 (inactive) | 0.711 (inactive) | 0.322 (inactive) | -1.02 (inactive) | -0.941 (inactive) | -1.98 | 0.391
21 | CC(C)N1C(=O)C[C@@](C(=O)O)(c2ccc([N+](=O)[O-])cc2)[C@H]1c1ccc(CO)cc1 | -0.847 | -0.717 (inactive) | 0.305 (inactive) | -1.24 (inactive) | 0.0309 (inactive) | 0.196 (inactive) | 0.732 (inactive) | 0.684 (inactive) | 0.191 | -0.169
22 | NC(=O)[C@H]1[C@@H]2C(=O)O[C@@H](c3ccccc3)[C@@H](c3ccccc3)N2[C@@H](c2ccc(OCCO)cc2)[C@]12C(=O)Nc1ccc(C#CCCO)cc12 | -0.0423 | 0.704 (inactive) | -0.245 (inactive) | -0.624 (inactive) | 0.35 (inactive) | 1.78 (inactive) | -0.0157 (inactive) | 0.0992 (inactive) | -0.169 | -0.0884
23 | COC(=O)[C@@]1(Cc2ccc(OC)cc2)[C@H]2c3cc(C(=O)N4CCCC4)n(CCc4c[nH]c5ccc(O)cc45)c3C[C@H]2CN1C(=O)c1ccccc1 | -0.553 | 0.532 (inactive) | -0.56 (inactive) | -0.402 (inactive) | 0.411 (inactive) | 0.7 (inactive) | 0.23 (inactive) | 0.288 (inactive) | -0.377 | 0.0401
24 | C=CC[C@@]1(C(=O)NCCCOC)N=C(c2ccc(OCCCO)cc2)O[C@@H]1c1ccccc1N=[N+]=[N-] | 1.06 | -0.537 (inactive) | -0.394 (inactive) | 1.05 (inactive) | -0.814 (inactive) | 0.464 (inactive) | 0.868 (inactive) | 1.43 (inactive) | -0.137 | 0.598
25 | COc1cc(NN2C(C(O)c3ccc(N(C)C)cc3)C=CC3C(=O)N(c4ccccc4)C(=O)C32)cc(OC)c1OC (stereo not given) | -1.16 | 0.744 (inactive) | -0.581 (inactive) | -1.1 (inactive) | 0.794 (inactive) | -0.591 (inactive) | -0.0722 (inactive) | -1.45 (inactive) | -1.46 | 0.38
26 | COc1cc(NN2C(C(O)c3cc(OC)c(OC)c(OC)c3)C=CC3C(=O)N(C)C(=O)C32)cc(OC)c1OC (stereo not given) | -0.177 | 0.712 (inactive) | -0.464 (inactive) | -1.27 (inactive) | 0.366 (inactive) | 0.276 (inactive) | -0.0468 (inactive) | 0.179 (inactive) | -0.97 | -0.144
